Source: PubChem BioAssay AID720582 (The Scripps Research Institute Molecular Screening Center, 2013)
Hit rate of the full screen: of about 370,000 compounds, about 2,300 (0.62%) were called active. The list comes from a sample in which actives are over-represented; it also holds similar structures and randomly drawn compounds. Unmarked numbers belong to inactive results.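 The calls were made as follows: active = inhibition above a per-campaign cutoff equal to the mean of compounds falling between control-based bounds plus 3 SD (cut at about 20% in these data); inactive = the rest.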

Molecular target: Disintegrin and metalloproteinase domain-containing protein 10 (Homo sapiens) (UniProt O14672)
Sequence (O14672 214-748 limits assumed): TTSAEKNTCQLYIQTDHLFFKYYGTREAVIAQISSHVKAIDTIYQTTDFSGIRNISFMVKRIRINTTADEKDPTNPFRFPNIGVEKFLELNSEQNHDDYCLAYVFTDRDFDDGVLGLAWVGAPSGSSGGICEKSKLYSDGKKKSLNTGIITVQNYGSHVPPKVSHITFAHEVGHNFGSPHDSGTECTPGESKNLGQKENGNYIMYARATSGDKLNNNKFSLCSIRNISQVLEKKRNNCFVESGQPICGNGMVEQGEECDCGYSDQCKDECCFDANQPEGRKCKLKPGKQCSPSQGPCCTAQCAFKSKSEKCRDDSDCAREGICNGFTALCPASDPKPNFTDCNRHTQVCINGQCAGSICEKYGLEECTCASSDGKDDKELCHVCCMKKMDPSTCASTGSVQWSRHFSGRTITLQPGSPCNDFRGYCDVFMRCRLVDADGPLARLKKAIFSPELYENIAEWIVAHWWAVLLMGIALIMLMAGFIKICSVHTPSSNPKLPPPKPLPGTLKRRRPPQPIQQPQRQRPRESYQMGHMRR
Assay: human ADAM10 inhibitors, primary screen, biochemical, QFRET, HTS (AID 720582);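 also: 0% = DMSO wells while the 100% control is not disclosed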
Settings: recombinant ADAM10, EDANS/DABCYL FRET peptide cleavage, 3 h; at 7 µM; stronger effect = higher value

Compound	inhibition
CSc1nccc(NC(=O)c2ccc(C(C)(C)C)cc2)n1	10.6%
COc1ccc(C(=O)NNC(=S)NC(=O)c2ccccc2)cc1	24% (active)
CCC(C(=O)OCC(=O)Nc1ccccc1-c1ccccc1)c1ccccc1 (centres undefined)	20.3% (active)
CNC(=O)c1[nH]cnc1C(=O)N[C@@H](CC(C)C)C(=O)OCc1ccccc1	-0.66%
CC(CCN1CCC(C(O)(c2ccccc2)c2ccccc2)CC1)Oc1ccc([N+](=O)[O-])cc1Cl (centres undefined)	14.3%
COc1cc(/C=C2/SC(=S)N(Cc3ccccc3)C2=O)cc(OC)c1O	20.6% (active)
CC(C)Oc1cc(F)ccc1-c1cc(C(=O)Nc2cccc(Cl)c2)[nH]n1	22.1% (active)
COc1ccc(Cl)cc1NC(=O)CN(C)C(=O)CNC(=O)C12CC3CC(CC(C3)C1)C2	0.24%
C=CCC[C@H](Cc1ccc(F)cc1)C(=O)OC[C@@H](NC(=O)[C@@H](CC=C)CC(=O)N[C@H](CO)Cc1ccccc1)C(C)(C)C	8.16%
CCCNC(=O)C1CC(=O)N(c2ccc(OCc3ccccc3)cc2)C1 (centres undefined)	-1.57%
O=S(=O)(Nc1ccc(Oc2ncccn2)c(Cl)c1)c1ccc(F)cc1	7.14%
C[C@H]1CCC/C=C/C(=O)c2c(O)cc(O)cc2CC(=O)O1	-6.63%
COc1ccc(/C=C/C(=O)OCC(=O)N2CCN(S(=O)(=O)c3ccc(C)cc3C)CC2)cc1OC	-21.9%
COc1ccc(C(=O)OCCN2CCN(C3CN(Cc4cn(Cc5ccccc5F)nn4)S(=O)(=O)C3)CC2)cc1OC (centres undefined)	-2.27%
CN(NS(=O)(=O)c1cccs1)c1ncc(C(F)(F)F)cc1Cl	-3.41%
COC(=O)c1cc(S(=O)(=O)N2CCN(C(=O)C3CCCO3)CC2)cn1C (centres undefined)	-4.05%
CCOC(=O)[C@]12CCCCC/C=C\1N(Cc1ccc(OC)cc1)C(=O)[C@H]2CC(=O)NCCCN1CCCC1=O	-0.03%
COC(=O)[C@@]12C[C@@H](CC(=O)NCCCCc3ccccc3)C(=O)N(Cc3ccccc3)C1=CCC(C)(C)C2	14.6%
Cc1ccc(NC(=O)COC(=O)CNC(=O)c2ccc(Cl)cc2Cl)cc1S(=O)(=O)N1CCOCC1	7.22%
O=C1CCC2(CCC(c3ccc(Cl)cc3)CC2)N1CCO (centres undefined)	-9.03%
N/C(Cc1ccc([N+](=O)[O-])cc1)=N\OC(=O)COc1ccc2ccccc2c1	29.3% (active)
C=CCn1c(N)cc(=O)nc1SCC(=O)Nc1cccc2ccccc12	-27%
COC(=O)C1CN(CCc2ccccc2)CCS(=O)(=O)N1Cc1ccc(F)cc1 (centres undefined)	-11.1%
COc1ccc(NS(=O)(=O)c2ccc(N3CCOCC3)c(NC(=O)c3ccccc3Br)c2)cc1	6.43%
